# Test results reported in PubChem BioAssay.
# Unmarked numbers belong to inactive results. A call without a number means that no potency is given here. For part of these data: Potency and affinity values are given separately. The source made the active and inactive calls. Unless noted, the rule behind the calls is not given here.
# What was measured:
# [1] = antimalarial activity against Dd2 strain (AID 2302;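 active = growth inhibition above 50% at the single 2 µM test dose, taken to imply half-maximal potency below 2 µM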); details: P. falciparum Dd2 in RBCs, LDH growth readout, 72 h; at 2 µM; stronger effect = higher value
# [2] = human hepatoma cell viability loss – ATP luminescence, cytotoxicity control for P. falciparum antimalarial project, primary screen (AID 2303;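 active = inhibition above 50%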); details: HepG2 viability, 24-48 h, at 10 µM, stronger effect = higher value
# [3] = molecular target: L-lactate dehydrogenase (Plasmodium falciparum (isolate CDC / Honduras)) (UniProt Q27743); experiment: PfLDH activity inhibition – cell lysate, 3D7 strain, counter-screen for P. falciparum growth inhibition project (AID 2304); details: P. falciparum 3D7 crude extract, LDH APAD/NBT absorbance; at 2 µM; stronger effect = higher value
# Sequence of L-lactate dehydrogenase (Plasmodium falciparum (isolate CDC / Honduras)) (Q27743 whole entry, looked up): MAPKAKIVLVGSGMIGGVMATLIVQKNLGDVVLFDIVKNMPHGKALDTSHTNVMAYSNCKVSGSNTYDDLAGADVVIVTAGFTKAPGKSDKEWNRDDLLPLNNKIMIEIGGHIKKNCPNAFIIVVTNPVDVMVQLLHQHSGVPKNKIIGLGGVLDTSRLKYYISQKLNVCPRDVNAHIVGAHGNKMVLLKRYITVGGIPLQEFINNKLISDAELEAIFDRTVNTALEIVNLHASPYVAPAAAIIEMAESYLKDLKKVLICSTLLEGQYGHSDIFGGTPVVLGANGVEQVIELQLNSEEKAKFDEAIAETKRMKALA
# [4] = inhibition of 3D7 malaria parasite growth – strain 3D7 (AID 2306); details: P. falciparum 3D7 erythrocytic growth, LDH absorbance, 72 h; at 2 µM; stronger effect = higher value
# [5] = molecular target: Calcium-dependent protein kinase 1 (Plasmodium falciparum (isolate 3D7)) (UniProt P62344); experiment: PfCDPK1 kinase inhibitors, biochemical, TCAMS library (AID 1159585; cut-off not given, nearly all actives have IC50 up to about 0.98 µM;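 note: inhibitors leave more ATP so luminescence rises with inhibition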); details: recombinant PfCDPK1, Kinase-Glo ATP depletion luminescence
# Sequence of Calcium-dependent protein kinase 1 (Plasmodium falciparum (isolate 3D7)) (P62344 whole entry, looked up): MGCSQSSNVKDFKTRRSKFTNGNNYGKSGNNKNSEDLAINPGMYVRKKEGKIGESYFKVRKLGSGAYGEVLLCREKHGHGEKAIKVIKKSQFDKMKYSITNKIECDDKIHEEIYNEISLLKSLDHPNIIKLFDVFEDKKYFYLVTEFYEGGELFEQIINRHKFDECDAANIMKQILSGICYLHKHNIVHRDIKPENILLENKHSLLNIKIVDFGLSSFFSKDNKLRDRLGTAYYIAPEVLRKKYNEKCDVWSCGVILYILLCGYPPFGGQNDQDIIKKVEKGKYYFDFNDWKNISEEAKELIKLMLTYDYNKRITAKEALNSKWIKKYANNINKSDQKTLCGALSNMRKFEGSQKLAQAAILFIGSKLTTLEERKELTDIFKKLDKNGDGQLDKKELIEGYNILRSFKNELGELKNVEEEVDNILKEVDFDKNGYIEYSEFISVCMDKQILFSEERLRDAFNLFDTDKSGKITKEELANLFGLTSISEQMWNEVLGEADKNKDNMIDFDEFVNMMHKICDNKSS
# [6] = molecular target: Plasmodium falciparum protein kinase 6 (PK6, PF3D7_1337100) (UniProt Q8IDW1); experiment: PfPK6 kinase inhibitors, biochemical, TCAMS library (AID 1159586); details: recombinant PfPK6, Kinase-Glo ATP depletion luminescence
# Sequence of Plasmodium falciparum protein kinase 6 (PK6, PF3D7_1337100) (Q8IDW1 1-305): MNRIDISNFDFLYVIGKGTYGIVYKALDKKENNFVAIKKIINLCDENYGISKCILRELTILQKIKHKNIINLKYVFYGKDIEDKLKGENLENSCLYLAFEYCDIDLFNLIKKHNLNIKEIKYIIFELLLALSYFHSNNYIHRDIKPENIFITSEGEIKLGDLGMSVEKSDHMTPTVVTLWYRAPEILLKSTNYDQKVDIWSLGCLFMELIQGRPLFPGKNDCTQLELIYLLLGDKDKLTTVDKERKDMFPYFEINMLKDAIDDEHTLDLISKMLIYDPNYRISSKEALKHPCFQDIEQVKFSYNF
# [7] = molecular target: Protein kinase 7 (PK7), Plasmodium falciparum 3D7 (PF3D7_0213400) (UniProt Q7YTF7); experiment: inhibition of Plasmodium PK7 catalytic activity – biochemical, TCAMS antimalarial set, Kinase-Glo luminescence (AID 1159587); details: recombinant PfPK7, Kinase-Glo ATP depletion luminescence
# Sequence of Protein kinase 7 (PK7), Plasmodium falciparum 3D7 (PF3D7_0213400) (Q7YTF7 1-343): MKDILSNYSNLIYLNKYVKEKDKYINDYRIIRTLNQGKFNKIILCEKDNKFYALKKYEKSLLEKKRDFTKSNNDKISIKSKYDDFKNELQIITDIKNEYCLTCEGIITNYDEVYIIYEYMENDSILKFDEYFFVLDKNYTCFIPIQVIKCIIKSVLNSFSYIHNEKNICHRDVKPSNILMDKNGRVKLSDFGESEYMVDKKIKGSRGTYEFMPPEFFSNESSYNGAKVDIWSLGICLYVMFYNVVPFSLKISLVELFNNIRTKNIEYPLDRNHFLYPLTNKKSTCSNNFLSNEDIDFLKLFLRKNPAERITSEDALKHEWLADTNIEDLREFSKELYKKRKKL
# [8] = molecular target: Calcium-dependent protein kinase 4 (Plasmodium falciparum (isolate 3D7)) (UniProt Q8IBS5); experiment: PfCDPK4 kinase inhibitors, biochemical, TCAMS library (AID 1159588; cut-off not given, nearly all actives have IC50 up to about 0.91 µM); details: recombinant PfCDPK4, Kinase-Glo ATP depletion luminescence
# Sequence of Calcium-dependent protein kinase 4 (Plasmodium falciparum (isolate 3D7)) (Q8IBS5 whole entry, looked up): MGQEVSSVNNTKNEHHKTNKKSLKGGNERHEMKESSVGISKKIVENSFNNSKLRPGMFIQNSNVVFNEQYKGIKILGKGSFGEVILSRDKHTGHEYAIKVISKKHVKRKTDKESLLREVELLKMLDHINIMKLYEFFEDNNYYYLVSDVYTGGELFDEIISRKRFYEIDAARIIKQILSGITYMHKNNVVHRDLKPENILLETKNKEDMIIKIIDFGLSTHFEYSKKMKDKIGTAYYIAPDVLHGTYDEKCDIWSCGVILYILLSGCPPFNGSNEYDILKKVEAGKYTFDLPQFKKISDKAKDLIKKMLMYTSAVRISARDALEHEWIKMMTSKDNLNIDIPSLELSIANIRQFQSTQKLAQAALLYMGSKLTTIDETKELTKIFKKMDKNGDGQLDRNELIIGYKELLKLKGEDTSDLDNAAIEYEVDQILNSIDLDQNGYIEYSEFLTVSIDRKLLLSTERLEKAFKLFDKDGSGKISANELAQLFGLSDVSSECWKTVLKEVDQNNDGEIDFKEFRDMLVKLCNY
SMILES,growth inhibition [1],inhibition [2],inhibition [3],growth inhibition [4],outcome [5],outcome [6],outcome [7],outcome [8]
O=S(=O)(NCCN1CCCC1)c1ccc(-c2cccc(CNCc3ccc(F)cc3)c2)s1,50% (active),48%,4%,99% (active),inactive,inactive,inactive,inactive
O=C(Nc1cc(C(F)(F)F)ccc1Cl)c1ccc(Cn2cc(Br)cn2)cc1,67% (active),24%,-5%,91% (active),inactive,inactive,inactive,inactive
CC(C)OC(=O)c1ccc(NC(=O)N[C@@H](Cc2ccc(O)cc2)C(=O)NC2CCC(CCN3[C@@H]4CC[C@H]3c3ccccc34)CC2)cc1 (some centres not stated),67% (active),3%,3%,95% (active),inactive,inactive,inactive,inactive
Cc1ccc2c(c1)NC[C@@]21CCN(C[C@@H](O)C2CCN(c3ccnc(Cl)c3)CC2)C[C@@H]1C,69% (active),46%,-5%,87% (active),inactive,inactive,inactive,inactive
CCCCN(Cc1cc(Cl)c(OCC)c(OC)c1)c1ccc(C(O)(C(F)(F)F)C(F)(F)F)cc1,97% (active),5%,-6%,92% (active),inactive,inactive,inactive,inactive
COc1cccc2sc(Nc3nc(-c4ccccn4)cs3)nc12,76% (active),41%,4%,94% (active),inactive,inactive,inactive,inactive
Cc1cc(N[C@@H](Cc2ccccc2)C(=O)NCc2cccs2)nc(NCCc2ccccc2)n1,61% (active),6%,-1%,92% (active),inactive,inactive,inactive,inactive
CCC(=Cc1cccc([N+](=O)[O-])c1)C(=O)NCC1CCN(c2nc(N)c3cc(OC)c(OC)cc3n2)CC1,62% (active),25%,6%,101% (active),inactive,inactive,inactive,inactive
CC(C)(C)c1ccc(CNC(=O)c2cc(CNC3CCNCC3)ccc2O)cc1,8%,6%,2%,96% (active),inactive,inactive,inactive,inactive
O=C(Nc1cccc(-c2cccc(-c3nc4ccc(C(F)(F)F)cc4[nH]3)c2)c1)Nc1ccc(F)c(F)c1F,100% (active),71% (active),6%,99% (active),inactive,inactive,inactive,inactive
CCCCCCOc1ccc(C(=O)N[C@H]2CCN(CCCCCNC(=O)/C=C/c3ccc(Cl)c(Cl)c3)C2)cc1,25%,10%,-5%,99% (active),inactive,inactive,inactive,inactive
O=C(Nc1cccc(OC2CCN(Cc3ccccc3)CC2)c1)Nc1cccc([N+](=O)[O-])c1,48%,10%,0%,101% (active),inactive,inactive,inactive,inactive
Cc1cc(Nc2ccc(C)c(C)c2)n2nc(C)nc2n1,45%,10%,-5%,95% (active),inactive,inactive,inactive,inactive
NC(N)=NN=Cc1c2ccccc2c(Cl)c2ccc(Cl)cc12,89% (active),97% (active),8%,98% (active),inactive,inactive,inactive,inactive
O=C(Nc1ccc(OC2CCN(Cc3ccccc3)CC2)c(Cl)c1)c1ccsc1,92% (active),3%,4%,87% (active),inactive,inactive,inactive,inactive
Cc1cc(OCCCN2CCC(NS(=O)(=O)c3ccc(Cl)c(Cl)c3)CC2)c2ccccc2n1,35%,11%,1%,96% (active),inactive,inactive,inactive,inactive
NC1=NC(CCc2ccccc2)N(c2ccccc2)C(N)=N1 (configuration not stated),15%,1%,-9%,94% (active),inactive,inactive,inactive,inactive
C[C@@H](C(N)=O)N1CCCCC1c1ccc(OCc2cccc(F)c2)cc1 (some centres not stated),96% (active),79% (active),9%,84% (active),inactive,inactive,inactive,inactive
CC[C@H](C)CNC(=O)c1cccc(-c2ccc(CN3CCC(N4CCCC4)CC3)cc2)n1,82% (active),41%,-2%,101% (active),inactive,inactive,inactive,inactive
CN(C)c1ccc(C=Cc2ccc3ccccc3n2)c(Cl)c1,95% (active),59% (active),1%,94% (active),inactive,inactive,inactive,inactive

SMILES,growth inhibition [1],inhibition [2],inhibition [3],growth inhibition [4],outcome [5],outcome [6],outcome [7],outcome [8]
CC(C)CCN=C(N)c1ccc(OCCCCCOc2ccc(C(N)=NCCC(C)C)cc2)cc1,94% (active),5%,5%,98% (active),inactive,inactive,inactive,inactive
COc1ccc2ncc(F)c(CCN3C[C@@H]4CCC[C@]4(CNCc4ccc5c(n4)NC(=O)CS5)C3)c2n1,28%,18%,2%,87% (active),inactive,inactive,inactive,inactive
O=C(Cc1ccccn1)Nc1cccc(-c2cccc(-c3nc4ccc(C(F)(F)F)cc4[nH]3)c2)c1,22%,26%,-2%,95% (active),inactive,inactive,inactive,inactive
CC(=O)Nc1ncc(C(=O)Nc2cccc(-c3cccc(-c4nc5ccccc5[nH]4)c3)c2)s1,38%,16%,0%,92% (active),inactive,inactive,inactive,inactive
CCO[C@H]1CN[C@H](C#Cc2cc3c(Nc4ccc(OCc5cccc(F)c5)c(Cl)c4)ncnc3s2)C1,37%,8%,2%,100% (active),inactive,inactive,inactive,inactive
CC1SC(=S)NC1C(=O)O (configuration not stated),-1%,3%,0%,94% (active),inactive,inactive,inactive,inactive
Cc1cccc(C(=O)Nc2ccnc(N3CCC(N(C)Cc4cccc(C#N)c4)CC3)c2)c1,52% (active),5%,-2%,101% (active),inactive,inactive,inactive,inactive
O=c1cc(NCCCNC(CNCCc2ccccc2)c2cc(Br)cc(Br)c2)[nH]c2ccccc12 (configuration not stated),53% (active),-2%,1%,93% (active),inactive,inactive,inactive,inactive
Cc1nn(-c2ccc(Cl)cc2)c2[nH]c(CN3CCN(c4cccc(Cl)c4)CC3)cc(=O)c12,98% (active),0%,-3%,98% (active),inactive,inactive,inactive,inactive
COc1ccc(-c2cnc(N)c(-c3nc4ccc(Br)cc4[nH]3)c2)cc1,3%,42%,2%,100% (active),inactive,inactive,inactive,inactive
CCCCOc1c(CCC)cc(Cc2cnc(N)nc2N)cc1CCC,-2%,27%,2%,97% (active),inactive,inactive,inactive,inactive
COc1cc(C=CC(=O)N2CCN(Cc3cccc(C)c3)CC2)ccc1OCc1c(C)noc1C,95% (active),8%,-4%,86% (active),inactive,inactive,inactive,inactive
CC(=O)Nc1ccc(OCCCN(Cc2ccccc2C(F)(F)F)c2ccc(C(F)(F)F)c(C#N)c2)c(Cl)c1,43%,5%,3%,85% (active),inactive,inactive,inactive,inactive
COc1ccccc1CCNc1nc(C)cc(N[C@@H](CC(C)C)C(=O)NCc2cccs2)n1,31%,20%,0%,96% (active),inactive,inactive,inactive,inactive
CC(C)c1sc(N2CCN(C)CC2)nc1C(=O)NCCc1cccc(Cl)c1,15%,9%,-1%,91% (active),inactive,inactive,inactive,inactive
CCOc1ccccc1C=CC(=O)Nc1ccc2nc(N3CCN(C)CC3)cc(C)c2c1,91% (active),16%,-1%,102% (active),inactive,inactive,inactive,inactive
O=C(NC1CC1)c1ccc(N2CCCCN2CCc2ccccc2)c(C(F)(F)F)c1,84% (active),-9%,-4%,98% (active),inactive,inactive,inactive,inactive
CS(=O)(=O)N(c1ccccc1)c1cc(C(=O)N[C@@H](Cc2ccccc2)[C@H](O)CNC2CCCCC2)cc(N2CCCC2=O)c1,97% (active),8%,-3%,100% (active),inactive,inactive,inactive,inactive
Cc1ccc(CN2CCN(c3cc4c(cc3Cl)CCN4C(=O)Cc3ccc(NC(=O)c4ccc(C(F)(F)F)cc4)cc3)CC2)cc1,-8%,15%,4%,88% (active),inactive,inactive,inactive,inactive
